In the antibiotic and cytotoxicity screens of Wong et al. (2023) one finds cytotoxicity call data, which are given here for 19 compounds.

The whole screen tested about 39,000 compounds, of which about 3,300 (8.5%) were called active. This is one part of a sample in which actives are shown more often than they occur.

The test system of the assay is HepG2. The assay is described as follows: cytotoxicity call (relative viability < 0.9). The conditions noted are these: 10 µM.
As to `C[C@@H]1CCCCO[C@@H](CN(C)Cc2ccc(Cl)c(Cl)c2)[C@@H](C)CN([C@H](C)CO)C(=O)c2cc(NC(=O)Nc3ccc(F)cc3)ccc2O1`, the cytotoxicity call was “inactive”.

Regarding `C[C@@H]1CN([C@H](C)CO)C(=O)c2cc(NC(=O)CCCN(C)C)ccc2O[C@@H]1CN(C)S(=O)(=O)c1ccccc1`, the cytotoxicity call was “inactive”.

With `C[C@@H]1CN([C@H](C)CO)S(=O)(=O)c2ccc(C#CC(C)(C)O)cc2O[C@@H]1CN(C)Cc1ccncc1`, the cytotoxicity call was “inactive”.

`O=C1N[C@H](Cc2c[nH]c3ccccc23)COC(=O)[C@H](Cc2ccc(F)cc2)CC=CC[C@@H]1CC(=O)N(CCO)Cc1ccccc1`: the cytotoxicity call was “inactive”.

As for `Cc1ccccc1S(=O)(=O)N(C)C[C@@H]1Oc2ccc(NC(=O)Nc3cccc(C(F)(F)F)c3)cc2CC(=O)N([C@@H](C)CO)C[C@@H]1C`, the cytotoxicity call was “inactive”.

As to `COc1ccc(NC(=O)Nc2ccc3c(c2)C(=O)N([C@@H](C)CO)C[C@H](C)[C@H](CN(C)CC2CCCCC2)OCCCC[C@@H](C)O3)cc1`, the cytotoxicity call is “inactive”.

Turning to `C=CC[C@H](CC(=O)NCCO)C(=O)N[C@@H](COC(=O)[C@@H](CC=C)CC(=O)OC(C)(C)C)Cc1ccccc1`, the cytotoxicity call is “inactive”.

Regarding `C=CCCC(=O)N(C)[C@H](C)[C@@H](OC(=O)[C@@H]1[C@@H]2C=C[C@]3(O2)[C@H](CN(CC=C)Cc2ccccc2)N(C(C)(C)C)C(=O)[C@@H]13)c1ccccc1`, the cytotoxicity call is “inactive”.

In the case of `NCCCCCCNC(=O)[C@H]1C[C@H]2C(=O)N[C@@H](CCCCN)C(=O)N2[C@H]1c1ccc(O)cc1`, the cytotoxicity call is “inactive”.

Consider `O=C(Cc1n[nH]c(=O)[nH]1)NCc1n[nH]c2c1CCCCC2`, for which the cytotoxicity call was “inactive”.

In the case of `CNC[C@@H]1OCCCC[C@@H](C)Oc2ccc(NC(=O)c3ccncc3)cc2C(=O)N([C@H](C)CO)C[C@@H]1C`, the cytotoxicity call is “inactive”.

On to `CCNc1nc(NCC)nc(C(=O)OCCO)n1`, for which the cytotoxicity call is “active”.

Consider `C[C@H]1CCCCO[C@H](CN(C)C(=O)c2ccccc2)[C@@H](C)CN([C@@H](C)CO)C(=O)c2cc(NC(=O)Nc3ccc(C(F)(F)F)cc3)ccc2O1`, for which the cytotoxicity call is “inactive”.

Turning to `O=C1O[C@@H](c2ccccc2)[C@@H](c2ccccc2)N2[C@@H](c3ccc(OCCO)cc3)[C@]3(C(=O)Nc4ccc(C#CC5(O)CCCCCC5)cc43)[C@@H](C(=O)NC[C@H](O)c3ccccc3)[C@H]12`, the cytotoxicity call is “inactive”.

`COc1ccc(CN(C)C[C@H]2OCCCC[C@H](C)Oc3ccc(NC(=O)NC4CCCCC4)cc3C(=O)N([C@H](C)CO)C[C@H]2C)cc1`: the cytotoxicity call is “inactive”.

For the compound `O=C(O)c1ccc2c(ccc3nn(-c4ccc(/C=C/c5ccc(-n6nc7ccc8cc(C(=O)O)ccc8c7n6)cc5S(=O)(=O)O)c(S(=O)(=O)O)c4)nc32)c1`, the cytotoxicity call was “inactive”.

Take `Fc1cccc2c(Cl)ccnc12`: the cytotoxicity call was “inactive”.

As for `COCC(=O)N1[C@@H]2c3ccc(C4=CCCC4)c(=O)n3C[C@@H]2[C@@H](CO)[C@@H]1C(=O)N1CCN(C)CC1`, the cytotoxicity call was “inactive”.

On to `COc1ccc(S(=O)(=O)N2C[C@H](O)COC[C@H]3O[C@@H](CC(=O)NCCCN(C)C)CC[C@@H]32)cc1`, for which the cytotoxicity call is “inactive”.
